Screening results (PubChem)
Coupling enz = coupling enzyme interference in Giardia aldolase counter-screen. coupling enzyme system counterscreen, AmpLite Red fluorescence. activity change, negative = inhibition, % at 58.2 µM, hits read low. 290,000 tested, 0.67% active; in the data active = activity change below about -30%
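First, compound is pin-transferred into glyceraldehyde-3-phosphate coupling-enzyme reagent at 57.5 uM final and held 10 min at RT. Next, substrate, coupling system and AmpLite Red are added. After 20 min RT, fluorescence (525/598 nm) is read.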
rTrxR1 inhibitor = rat TrxR1 inhibition | O89049 | recombinant rTrxR1, NADPH fluorescence consumption, selenite substrate | Potency, µM (series often up to 114 µM), for the others: at the highest dose activity change, negative = inhibition, hits mostly inhibitors | 390,000 tested, 1% active | AID 588453; note: potency is the fitted concentration of half-maximal effect; nearly all actives have a fitted effect of over 65% in size
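Rat TrxR1 (90 nM in the dispensed reagent) was pre-reduced with 400 uM NADPH for 5 min at room temperature, then incubated with compound for 15 min. After 400 uM selenite was added, NADPH fluorescence (Ex 340/Em 450 nm) was followed for 8 min.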
RORg inh = inhibitors of mouse ROR gamma transcriptional activity; P51450; Drosophila S2 Gal4-RORgamma UAS-luciferase reporter, 20 h; Potency, µM (doses to about 53.6 µM), for the others: top-dose activity change, negative = inhibition, usual class: inhibitors; 310,000 tested, 5.4% active; AID 2551; note: potency is the fitted concentration of half-maximal effect; nearly all actives have a fitted effect of over 60% in size
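In this cell-based reporter format, copper sulfate (700 uM final) drives Gal4–ROR gamma fusion expression from a metallothionein promoter in Drosophila Schneider cells; compounds preincubated 1 hr, reporter read after 20 hr at ambient temperature.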
Gal4-VP16 FLuc = inhibits Gal4-VP16 luciferase reporter, ROR gamma counter-screen; Drosophila S2 Gal4-VP16 UAS-luciferase, luminescence, 20 h; Potency, µM (highest dose often 53.6 µM), without a hit: at the highest dose activity, negative = inhibition, usual class: inhibitors; 310,000 tested, 3.5% active;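 note: Gal4-VP16 expression switched on by copper sulfate through the metallothionein promoter; potency is the fitted concentration of half-maximal effect; nearly all actives have a fitted effect of over 50% in size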
TrxR1 substrate = rat thioredoxin reductase 1 substrate activity; O89049; purified TrxR1 substrate turnover, NADPH consumption readout; Potency, µM (series often up to 114 µM), without a hit: at the highest dose activity change, negative = substrate turnover; 390,000 tested, 0.01% active; note: potency is the fitted concentration of half-maximal effect; nearly all actives have a fitted effect of over 50% in size
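Rat TrxR1, dispensed at 90 nM, was prereduced with 400 uM NADPH (final) for 5 min at ~22 deg C, then incubated with compound 15 min before 400 uM selenite. A first-read NADPH fluorescence drop versus no-compound background flagged substrates.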
GALK inhibitor = blocks human galactokinase activity | AID 1868 | Potency, µM (top dose mostly 57.5 µM), inactives show at the highest dose activity change, negative = inhibition, actives largely listed as inhibitors | 270,000 tested, 0.007% active | Purified GALK, Kinase-Glo residual ATP luminescence; note: potency is the fitted concentration of half-maximal effect
Target sequence (P51570 whole entry, looked up): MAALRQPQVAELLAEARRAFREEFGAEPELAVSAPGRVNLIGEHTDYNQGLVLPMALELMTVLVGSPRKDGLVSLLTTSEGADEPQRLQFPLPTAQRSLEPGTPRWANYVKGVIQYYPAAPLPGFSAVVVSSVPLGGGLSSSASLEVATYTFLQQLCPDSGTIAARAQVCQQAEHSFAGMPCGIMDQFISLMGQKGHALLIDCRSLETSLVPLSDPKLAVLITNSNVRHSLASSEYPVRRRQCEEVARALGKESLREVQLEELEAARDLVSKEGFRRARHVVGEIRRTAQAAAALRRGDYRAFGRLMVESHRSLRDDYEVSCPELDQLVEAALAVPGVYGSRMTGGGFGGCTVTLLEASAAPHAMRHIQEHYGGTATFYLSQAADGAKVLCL
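Galactose (100 uM) and ATP (35 uM) were turned over by 5 nM GALK for 1 h at RT. Kinase-Glo Plus then converted the remaining ATP into a luminescent signal.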
Active calls of the source: *; ? = inconclusive; . = no result given; [ ] = another dose, or the depositor's remark. In the library only some 5.9% were active in any assay of this set; here they are far more common. Unless noted, calls come from the whole dose curve; as a rule, active = well fitted curve in the direction sought with a large enough effect; inconclusive = small, poorly fitted or top-dose-only effect, or another doubt; inactive = no such curve, though single readings can be large; an effect the other way counts as inactive or inconclusive. % is set by controls: 0 for no effect and ±100 for the full control effect.

SMILES | Coupling enz | rTrxR1 inhibitor | RORg inh | Gal4-VP16 FLuc | TrxR1 substrate | GALK inhibitor
CCn1nc(C)cc1C(=O)N1CCCC(N2CCN(c3ccccc3OC)CC2)C1 (stereo not drawn) | . | -7.4% | . | . | -2.9% | .
COc1ccc(-c2nnc(NC(=O)CS(=O)(=O)c3ccc(F)cc3)o2)cc1 | . | -15.3% | . | . | -2.1% | .
Cn1ccc2cc3c(cc21)CCN3C(=O)Nc1cccnc1 | -9.8 | ? | -19.8% | -9.2% | 5.8%[57.1 µM] | .
Clc1ccc2ccc3cccnc3c2n1 | -16.3 | 11.2% | 12.6µM* | ? | 3.9% | -0.5%
Nc1cc(N)nc(SCCOc2ccccc2)n1 | -2.9 | 20.5% | ? | 1.6% | 5.4% | 1.0%
CCOc1ccc(CC(=O)NNC(=S)NC)cc1 | -1.6 | 18.6%[57.1 µM] | -37.4% | -0.8% | -1.8%[57.1 µM] | 3.4%
CC(=O)N1CC=CC1(CC(C)C)C(=O)NCC1CC1 (stereo not drawn) | 2.1 | . | 30.5% | 26.3% | . | .
NC(=O)CSc1nc2scc(-c3ccco3)c2c(=O)n1-c1ccccc1 | 3.4 | 8.91µM* | 20.7% | -5.0% | -1.5%[57.1 µM] | -3.4%
FC(F)(F)c1cc(-c2ccccc2)nc(N2CCCCC2)n1 | -4.1 | 14.9%[57.1 µM] | 11.3% | -0.4% | 7.9%[57.1 µM] | -0.8%
CC(C)(C)c1cn(-c2ccc(Cl)cc2)c(=S)[nH]1 | 6.2 | -2.2% | 4.47µM* | 5.62µM* | 3.1% | 3.7%
CCOC(=O)N1CCN(C(=O)c2ccc3c(=O)n(-c4cc(OC)ccc4OC)c(=S)[nH]c3c2)CC1 | -3.5 | -15.4% | 4.0% | 1.3% | -3.3% | -0.2%
COc1ccccc1N1CCN(Cc2cc(Br)c(O)c3ncccc23)CC1 | -16.1 | ? | 1.12µM* | 1.41µM* | 12.4%[57.1 µM] | -0.7%
CNC(=S)N/N=C/c1cccc(OCc2ccccc2F)c1 | -6.9 | 15.6%[57.1 µM] | 2.24µM* | 4.47µM* | 13.4%[57.1 µM] | 2.1%
Cc1cc(=O)oc2cc(Oc3ccc([N+](=O)[O-])cc3[N+](=O)[O-])ccc12 | 5.9 | ? | 11.2µM* | -79.5% | 6.7% | -1.6%
CC1=NN(c2ccccc2)C(=O)C1C(=O)c1ccc(Cl)cc1 (stereo not drawn) | 5.7 | 24.6% | 11.2µM* | ? | 6.9% | -7.0%
O=C(NC(=S)NCCc1ccccc1)c1cccc(Cl)c1 | . | -44.5% | 12.6µM* | 17.8µM* | 1.1%[57.1 µM] | -8.6%
O=C(N/N=C/c1cccs1)c1cncc(Br)c1 | 0.9 | 2.8%[57.1 µM] | 1µM* | 2µM* | -1.1%[57.1 µM] | 0.4%
O=C(/C=C/C(=O)N1CCc2ccccc2C1)N1CCc2ccccc2C1 | 0.0 | 9.7%[57.1 µM] | ? | 20µM* | 4.7%[57.1 µM] | 4.9%
Cc1ccc2nc(-c3ccc(NS(=O)(=O)c4ccc(F)c(F)c4)cc3)sc2c1 | 1.1 | 5.4% | -41.8% | ? | 125.2% | -2.2%
COc1ccc(CC(=O)NCc2ccccc2Cl)cc1S(=O)(=O)N1CCOCC1 | -0.5 | -9.3% | 4.1% | 4.0% | -8.0% | 7.2%
CC(=O)Nc1sc2c(c1-c1nc3ccccc3s1)CCN(C(C)C)C2 | -1.4 | 0.7%[57.1 µM] | 8.91µM* | 11.2µM* | -3.5%[57.1 µM] | 0.6%
C=CCn1c(SCC(=O)NC(=O)NCc2ccco2)nc2sc(CC)cc2c1=O | 0.5 | -13.9% | -39.2% | -14.4% | 5.6% | 8.1%
Cc1ccc(NC(=S)N2CCC(c3nc4ccccc4s3)CC2)cc1C | 0.4 | -11.2% | 4.47µM* | 11.2µM* | -3.4% | 2.3%
COc1ccccc1N(O)C1CC(=O)N(c2ccc(F)cc2)C1=O (stereo not drawn) | -13.8 | 0.891µM* | -14.1% | 5.1%[0.365 µM] | 0.3% | 0.4%
Cc1cc(N/N=C/c2ccc(F)cc2)nc(-n2nc(C)cc2C)n1 | -4.3 | -11.6% | 0.0794µM* | 0.316µM* | -7.8% | -7.4%
SMILES | Coupling enz | rTrxR1 inhibitor | RORg inh | Gal4-VP16 FLuc | TrxR1 substrate | GALK inhibitor
Cn1nc(-c2ccccc2)c(-c2nc(-c3ccccc3Cl)no2)c1Cl | -3.3 | -9.2% | -8.9% | -0.5% | 8.2%[57.1 µM] | -1.0%
CC1(CC(=O)N/N=C/c2cc([N+](=O)[O-])c(O)cc2O)OCCO1 | -0.8 | -21.9%[57.1 µM] | 5.62µM* | ? | -21.2%[57.1 µM] | -4.2%
COc1cc2[nH]c(=S)n(C3CCN(Cc4ccccc4)CC3)c(=O)c2cc1OC | -1.0 | 18.9%[57.1 µM] | ? | ? | 2.7%[57.1 µM] | -1.7%
Cc1ccc2oc(=O)c3cnn(CC(=O)Nc4ccc(Br)cc4C)c3c2c1 | . | 14.2% | . | . | 0.9% | .
c1ccc(CCNc2nc(-c3ccccn3)nc3ccccc23)cc1 | -1.4 | 21.8% | 0.251µM* | 4.47µM* | 0.9% | -1.9%
Nc1nc(CN2CCN(c3ccccc3F)CC2)nc(N2CCCc3ccccc32)n1 | 0.7 | -0.4% | 11.2µM* | ? | -1.2% | -0.6%
CC(C)(C)c1ccc(C(=O)NNC(=O)c2cccc(Br)c2)cc1 | -1.3 | -7.4% | ? | ? | 9.8% | -4.4%
COc1cccc2c1NC(C(=O)O)C1CC=CC21 (stereo not drawn) | -13.4 | 12.6µM* | 0.3% | ? | 8.1% | .
COc1ccc2c(=O)c3c(=O)n(Cc4ccco4)c(-c4ccco4)nc3oc2c1 | 0.3 | 14.1µM* | -6.6% | 2.4% | -2.3% | -1.8%
Cc1ccc(-c2csc(N3CCN(c4ccc5nc(-c6ccncc6)n(CCN6CCCCC6)c5c4)CC3)n2)cc1 | -12.8 | 10.6% | ? | -4.8% | -0.9% | .
O=C(NCc1ccc2c(c1)OCO2)c1cc2c(s1)CSC2 | 1.9 | 11.8%[57.1 µM] | 3.4% | -9.7% | 9.2%[57.1 µM] | .
CCOC(=O)N1CCN(C(=O)CSc2nnc(-c3ccc(Cl)s3)o2)CC1 | -0.5 | . | 0.4% | 4.0% | . | 5.3%
CCC1CCCCN1C(=S)NC(=O)c1cc(S(=O)(=O)N2CCOCC2)ccc1C (stereo not drawn) | 2.2 | 0.0% | 2.24µM* | 3.98µM* | 2.7% | -1.2%
COCCN=c1scc(-c2ccccc2)n1/N=C/c1c[nH]c2ccccc12 | -5.0 | -18.9% | ? | -18.8% | -17.9% | -2.3%
CCOc1ccccc1C=NNC(=O)c1cccc2ccccc12 | . | 7.3%[57.1 µM] | . | . | 9.0%[57.1 µM] | .
Cc1cc2c(cc1C)C(=O)C(Br)=C(N)C2=O | . | 50.1µM* | . | . | -9.4% | .
c1cc2c(cc1C1=NNC(=NC3CC3)SC1)OCCO2 | 1.5 | 10.6% | 2.51µM* | 2.24µM* | -7.2% | ?
